Data on 43 compounds can be found in PubChem BioAssay (Tox21).

This assay concerns the target Beta-2 adrenergic receptor (Homo sapiens) (UniProt P07550). The assay can be described thus: Adrenergic beta2 receptor (ADRB2) small molecule agonists, cell-based qHTS assay (AID 1963593).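 Further: CHO cells stably overexpressing human ADRB2.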 Put shortly: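 CHO cells stably over-expressing ADRB2 were plated overnight at 37C, then dosed with compounds plus a stimulation mix containing 100uM IBMX and 25uM Ro-20-1724 for 0.5hr at room temperature. cAMP was measured by HTRF competition, 1hr.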
(In general: In qHTS, concentration-response curves come from the screen itself.)

Records with an inconclusive call do not appear. Where a call stands in place of a potency, no number is given. Activity calls are given as the source filed them. The call rests on the fitted dose curve.

Beta-2 adrenergic receptor (Homo sapiens), sequence (P07550 whole entry, looked up): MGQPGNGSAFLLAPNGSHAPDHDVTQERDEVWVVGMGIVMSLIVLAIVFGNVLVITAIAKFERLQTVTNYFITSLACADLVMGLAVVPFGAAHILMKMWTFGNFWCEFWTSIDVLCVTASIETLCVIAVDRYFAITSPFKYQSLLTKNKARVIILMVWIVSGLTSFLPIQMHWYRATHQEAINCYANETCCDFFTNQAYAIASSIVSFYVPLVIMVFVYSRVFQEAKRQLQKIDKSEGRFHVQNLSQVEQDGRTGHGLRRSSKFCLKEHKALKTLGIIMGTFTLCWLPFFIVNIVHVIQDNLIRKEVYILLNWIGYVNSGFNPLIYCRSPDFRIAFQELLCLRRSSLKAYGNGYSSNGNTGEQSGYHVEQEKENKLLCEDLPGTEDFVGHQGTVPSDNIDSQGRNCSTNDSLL

As to `CCCCCCCCCCCCN(C)C`, the Potency entry is “inactive”.
Under `CCC(OC(C)=O)C(CC(C)NC)(c1ccccc1)c1ccccc1` (stereo not drawn) stands “inactive”.
Under `COc1ccc2c(c1OC)C(=O)O[C@H]2[C@@H]1c2cc3c(cc2CCN1C)OCO3` stands “inactive”; under `C=CC(=O)N(C)C`, “inactive”.
Take `COC(=O)C(c1ccccc1)C1CCCCN1` (stereo not drawn): the Potency entry was “inactive”.
For `CC(Cc1ccccc1)N(C)Cc1ccco1` (stereo not drawn) the value was “inactive”; for `NC(=O)C(Cl)Cl`, “inactive”; for `COc1cc(C=O)cc2c1[C@H](COC(N)=O)[C@]1(OC(C)=O)ON2C[C@H]2[C@@H]1N2C(C)=O`, “inactive”.
Under `CCOC(=O)NC(C)(C)Cc1ccc(Cl)cc1` stands “inactive”.
For `CC(C)=CCOc1c2occc2cc2ccc(=O)oc12` the value was “inactive”.
On to `CC(Cc1ccccc1)NCCn1cnc2c1c(=O)n(C)c(=O)n2C` (stereo not drawn), for which the Potency result is “inactive”.
Regarding `CN(C)c1ccc(N=Nc2ccccc2)cc1`, the Potency result was “inactive”.
Regarding `CC(C)[C@@H](Nc1ccc(C(F)(F)F)cc1Cl)C(=O)OC(C#N)c1cccc(Oc2ccccc2)c1` (stereo partly drawn), the Potency result is “inactive”.
Take `BrCCCCBr`: the Potency result is “inactive”.
For `CCCCS(=O)(=O)Cl`, the Potency result is “inactive”.
As to `CC(C)[C@H](C(=O)OC(C#N)c1cccc(Oc2ccccc2)c1)c1ccc(OC(F)F)cc1` (stereo partly drawn), the Potency entry was “inactive”.
For `CC/C(=N\OC/C=C/Cl)C1=C(O)CC(C2CCOCC2)CC1=O` (stereo not drawn) the value was “inactive”; for `O=C(O)c1cc(I)cc(I)c1I`, “inactive”.
On to `CCCCCCCCCCCCCN1CC(C)OC(C)C1` (stereo not drawn), for which the Potency result was “inactive”.
As for `O=C(N/N=C/c1ccc([N+](=O)[O-])o1)c1cc([N+](=O)[O-])cc([N+](=O)[O-])c1O`, the Potency result is “inactive”.
Under `ClCC(Cl)Cl` stands “inactive”; under `S=C=Nc1cccc2ccccc12`, “inactive”.
Under `CCCCCCCCP(=O)(O)O` stands “inactive”; under `OC(Cn1cncn1)(c1ccc(F)cc1)c1ccccc1F` (stereo not drawn), “inactive”; under `CCSC(C)CC1CC(=O)C(/C(CC)=N/OC/C=C/Cl)=C(O)C1` (stereo not drawn), “inactive”.
Under `O=c1[nH]oc2c1CCNC2` stands “inactive”; under `Nc1n[nH]c(N)n1`, “inactive”.
As for `CCN[C@@H](C)Cc1ccccc1`, the Potency result was “inactive”.
For `Cn1cc(C2=C(c3cn(C4CCN(Cc5ccccn5)CC4)c4ccccc34)C(=O)NC2=O)c2ccccc21` the value was “inactive”; for `CSCCCN=C=S`, “inactive”.
Turning to `COC(=O)C(C)Oc1ccc(Oc2ccc(Cl)cc2Cl)cc1` (stereo not drawn), the Potency entry was “inactive”.
For `Oc1cccc(-c2ccccc2)c1` the value was “inactive”.
Turning to `CC(C)CCCCCCCOC(=O)c1ccccc1C(=O)OCCCCCCCC(C)C`, the Potency result is “inactive”.
For `CC(=O)CCc1ccc2c(c1)OCO2` the value was “inactive”; for `CCCCOC(C)=O`, “inactive”.
For `O=C(NC(=O)c1c(F)cccc1F)Nc1ccc(Oc2ccc(C(F)(F)F)cc2Cl)cc1F` the value was “inactive”; for `CSC1=N[C@@](C)(c2ccccc2)C(=O)N1Nc1ccccc1`, “inactive”; for `N#CCCl`, “inactive”.
Under `SCc1ccco1` stands “inactive”; under `CSSC`, “inactive”; under `Cc1ccccc1C(=O)Nc1cccc(OC(C)C)c1`, “inactive”.
As for `COc1ccc(-c2ccccc2)cc1NNC(=O)OC(C)C`, the Potency result was “inactive”.
Under `CN(CCCC(O)c1cccnc1)N=O` (stereo not drawn) stands “inactive”.
